Measurements published in PubChem BioAssay AID1851 (National Center for Advancing Translational Sciences (NCATS), 2009).
Out of some 16,000 compounds screened, about 2,600 (16%) were called active. Roughly 20% stayed inconclusive and do not appear here. Calls come from the whole dose curve; as a rule, active = well fitted curve in the direction sought with a large enough effect; inconclusive = small, poorly fitted or top-dose-only effect, or effect the other way; inactive = no such curve, though single readings can be large or run the other way. The list is a sample of the results.

molecular target: Cytochrome P450 2D6 (Homo sapiens) (UniProt P10635); experiment: Cytochrome panel assay with activity outcomes; conditions: recombinant CYP, pro-luciferin dealkylation, luminescence, p450-cyp2d6; series mostly up to 57.1 µM; activity, negative = inhibition: at the top concentration
% is set by controls: 0 for no effect and ±100 for the full control effect.

Cytochrome P450 2D6 (Homo sapiens), sequence (P10635 whole entry, looked up): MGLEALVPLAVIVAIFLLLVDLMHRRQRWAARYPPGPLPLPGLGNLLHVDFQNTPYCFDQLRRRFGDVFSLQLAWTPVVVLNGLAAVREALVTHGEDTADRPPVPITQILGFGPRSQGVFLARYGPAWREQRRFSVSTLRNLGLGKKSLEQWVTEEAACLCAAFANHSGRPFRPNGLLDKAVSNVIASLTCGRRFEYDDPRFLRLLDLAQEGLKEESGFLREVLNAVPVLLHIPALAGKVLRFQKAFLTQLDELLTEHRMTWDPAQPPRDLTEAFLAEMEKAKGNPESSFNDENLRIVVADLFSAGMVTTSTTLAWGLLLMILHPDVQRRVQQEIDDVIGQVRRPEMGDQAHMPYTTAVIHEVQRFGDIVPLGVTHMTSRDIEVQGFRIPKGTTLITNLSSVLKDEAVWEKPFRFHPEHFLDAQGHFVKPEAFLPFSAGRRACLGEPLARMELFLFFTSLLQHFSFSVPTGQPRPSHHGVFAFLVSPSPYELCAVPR

Row | Compound | activity, negative = inhibition | AC50
1 | CCNc1ncc2ncc(=O)n(Cc3cccs3)c2n1 |  | 12.6 µM (active)
2 | CCOC(=O)CSc1cc(C(F)(F)F)nc(-c2ccccn2)n1 | 6.4% (inactive) | 
3 | CC[C@](N)(C(=O)O)C(C)C | 10.5% [at 11.4 µM] (inactive) | 
4 | O=C(c1cc(C(F)(F)F)cc(C(F)(F)F)c1)N1CCC2(CC1)CCN(c1ccccn1)CC2 | 0.968% (inactive) | 
5 | CC(=O)C[C@H](O)[C@@H](NC(=O)OC(C)(C)C)C(C)C | -3.21% [at 11.4 µM] (inactive) | 
6 | CC(C)CO/N=C1/C[C@@H](O)[C@@H](O)[C@@H]2[C@@H]3C(=O)N(C[C@@H]4CCCO4)C(=O)[C@H]3CC[C@H]12 | -1.45% [at 11.4 µM] (inactive) | 
7 | CCOC(=O)N/N=C1/C[C@@H](O)[C@@H](O)[C@@H]2[C@@H]3C(=O)N(C4CCCCC4)C(=O)[C@H]3CC[C@H]12 | -11.9% [at 11.4 µM] (inactive) | 
8 | CCCOc1ccc(C(=O)CCNc2ccc(C)c(Cl)c2)cc1 | -13.7% (inactive) | 
9 | CCN(CC)c1ccc(NC(=O)CN2CCN(c3ccccc3F)CC2)cc1 | -23.1% (inactive) | 
10 | Cc1cc2c(cc1C)NC1=C(N2)O[C@H](c2c[nH]c3ccc(COc4ccccc4)cc23)C1=O | -9.09% [at 11.4 µM] (inactive) | 
11 | c1ccc(CNc2nc(-c3ccoc3)nc3ccccc23)cc1 |  | 10 µM (active)
12 | N#Cc1cc2[nH]c(=O)c(=O)[nH]c2cc1[N+](=O)[O-] | 3.7% (inactive) | 
13 | O=C(CNC(=O)c1ccco1)OCc1c(F)cccc1Cl | -19.8% (inactive) | 
14 | C[C@@H](c1ccccc1)N1C(=O)[C@@H]2[C@H]3C(=CC[C@H]2C1=O)C(=O)[C@H]1O[C@H]1[C@H]3O | 5.61% [at 11.4 µM] (inactive) | 
15 | CC1(C(=O)CSc2nc3ccccc3s2)CCC(=O)O1 (stereo not given) | -9.32% (inactive) | 
16 | CNC[C@H](O)[C@H](O)[C@H](O)[C@H](O)CO | -3.38% [at 25.6 µM] (inactive) | 
17 | COc1ccc(Sc2ccc(NC(=O)c3ccccc3Cl)cc2C#N)cc1 | -7.88% (inactive) | 
18 | C/C(Cl)=C/CSc1nnc2n(N)c(=O)c3ccccc3n12 | -14.6% (inactive) | 
19 | CN(C)CCNC(=O)c1cc(Br)ccc1Cl | -18.4% (inactive) | 
20 | Nc1nc2n[nH]nc2c(=O)[nH]1 | -3.06% [at 25.6 µM] (inactive) | 
21 | COc1ccc(C(=O)NCS(=O)(=O)c2ccc(C)cc2)cc1 | -15.2% (inactive) | 
22 | CCn1c(CCCc2nc3c([nH]2)c(=O)n(C)c(=O)n3C)nc2c1c(=O)n(C)c(=O)n2C | 8.15% [at 11.4 µM] (inactive) | 

Row | Compound | activity, negative = inhibition | AC50
23 | CCn1c(C)nc2cc(C(=O)NNS(=O)(=O)c3ccccc3F)ccc21 | -5.81% (inactive) | 
24 | NS(=O)(=O)c1ccc(N=Nc2nc3[nH]c(=O)[nH]c(=O)c3[nH]2)cc1 | 15.1% [at 11.4 µM] (inactive) | 
25 | CCn1c(SCC(=O)NC2CCCCC2)nnc1-c1cc2cccc(OC)c2o1 | -23.6% (inactive) | 
26 | COc1ccc(Oc2c(C=O)c3ccccc3n2C)cc1 | 2.31% (inactive) | 
27 | Cc1cccc(CNc2ncnc3ccc(-c4cccc(C#N)c4)cc23)c1 | -17.4% (inactive) | 
28 | O=S(=O)(c1cccc(C(F)(F)F)c1)N1CCC(c2cc(-c3cccc4ccccc34)n[nH]2)CC1 | -18.3% (inactive) | 
29 | Cc1c(C(c2cccc([N+](=O)[O-])c2O)c2c(C)n(C)n(-c3ccccc3)c2=O)c(=O)n(-c2ccccc2)n1C | 17% (inactive) | 
30 | COc1cc(/C=C(/NC(=O)c2ccccc2Cl)C(=O)O)cc(OC)c1OC | 3.9% (inactive) | 
31 | COc1ccc(C2/C(=C(/O)c3ccc4c(c3)CC(C)O4)C(=O)C(=O)N2CCN2CCOCC2)cc1 (stereo not given) | 17.8% (inactive) | 
32 | Brc1ccc(-c2nnc(-c3cccc(Br)c3)o2)cc1 | 16.4% (inactive) | 
33 | COCCNc1ncncc1-c1c(C)noc1C | 4.62% (inactive) | 
34 | COc1ccc(-c2ccc(=N)n(CCCC(=O)O)n2)cc1 |  | 3.98 µM (active)
35 | COc1cccc(Nc2nc(-c3ccc(O)cc3)cs2)c1 |  | 8.91 µM (active)
36 | CCCC(=O)Nc1cccc(Oc2nc(C)cc(C)c2C#N)c1 | -2.28% (inactive) | 
37 | O=C(Nc1ccc(Cl)cc1)NC1CCCCC1 | -2.71% (inactive) | 
38 | N#Cc1cccc(-c2nc(NCc3cccnc3)c3ccccc3n2)c1 | -8.94% (inactive) | 
39 | c1cncc(-c2ccc3ncnc(NC4CCNCC4)c3c2)c1 | -8.56% (inactive) | 
40 | Cc1nn(CC(=O)NCc2ccccc2)c(C)c1[N+](=O)[O-] | -17.4% (inactive) | 
41 | COC(=O)N1CCC[C@@]2(CCN(C(=O)Nc3cccc(C#N)c3)C2)C1 | 0.837% (inactive) | 
42 | Cc1noc(C)c1C(=O)N1CCC2(CCCN(C(c3ccccc3)c3ccccc3)C2)CC1 |  | 2 µM (active)
43 | CC(=O)N1CCC(=O)N(C(C)C)c2ccccc21 |  | 3.16 µM (active)
44 | Clc1ccc(Nc2ncn[nH]2)cc1 | 11% (inactive) | 

Row | Compound | activity, negative = inhibition | AC50
45 | CC(=O)c1cccc(NC=C2C(=O)OC3(CCCCC3)OC2=O)c1 | 15.4% (inactive) | 
46 | Cc1ccc(S(=O)(=O)N[C@H](C(=O)O)C(C)C)cc1 | 3.72% [at 11.4 µM] (inactive) | 
47 | COc1ccc(OC)c(CNC(=O)CCNC(=O)Cn2ccc3ccccc3c2=O)c1 | 1.01% (inactive) | 
48 | COc1ccccc1Nc1nc(-c2sc(NC(=O)c3ccccc3)nc2C)cs1 | -0.255% (inactive) | 
49 | COC(=O)/C=C/CSC1=N/C(=C/c2ccc(-n3cncn3)cc2)C(=O)N1 |  | 14.1 µM (active)
50 | COCCn1c(C)cc(C2=NNC(=Nc3ccc(F)cc3)SC2)c1C |  | 7.94 µM (active)
51 | CN(CCCNC(=O)c1cccn2c(=O)c3ccccc3nc12)Cc1ccccc1 |  | 2.24 µM (active)
52 | COC(=O)c1c(NC(=O)c2ccco2)sc2c1CCC2 | 2.66% (inactive) | 
53 | CCc1c(C)c(C#N)c2nc3ccccc3n2c1N1CCN(c2cc(C)ccn2)CC1 | -6.92% (inactive) | 
54 | Nc1nc(-c2cccc([N+](=O)[O-])c2)cc(-c2cc(-c3cccc([N+](=O)[O-])c3)nc(N)n2)n1 | -5.72% [at 11.4 µM] (inactive) | 
55 | NNC(=O)CNc1cccc(Br)c1 | -9.21% [at 11.4 µM] (inactive) | 
56 | O=C(CSc1nnc2sc3ccccc3n12)NCc1ccco1 | -17.7% (inactive) | 
57 | COc1ccc2c(=O)c(-c3ccccc3)c(C)oc2c1 | 1.82% (inactive) | 
58 | Cc1nc2ccccc2c(=O)n1NC(=O)c1ccccc1Cl | -4.16% (inactive) | 
59 | COC(=O)CSc1nnc(-c2ccccc2OC)n1-c1ccc(C)cc1 | 15.1% (inactive) | 
60 | Cc1ccc(NC(=O)C(C)N2C(=O)C3C4CC(C(Br)C4Br)C3C2=O)cc1 (stereo not given) | -6.68% (inactive) | 
61 | CC1Cc2ccccc2N1C(=O)Cn1cc([N+](=O)[O-])cn1 (stereo not given) | -4.04% (inactive) | 
62 | COc1cc(/C=C(/C#N)c2nc3ccccc3[nH]2)ccc1OCC(=O)Nc1ccccc1C | -16.6% (inactive) | 
63 | COc1cccc(-c2nccc(-n3ccnc3)n2)c1 |  | 7.94 µM (active)
64 | O=c1c(-c2cc(F)cc(F)c2)nc2cnc(N3CCOCC3)nc2n1C1CC1 | -4.8% (inactive) | 
65 | CCOC(=O)C1(S(=O)(=O)c2ccc(Cl)cc2)CCN(Cc2ccc(Cl)cc2)CC1 |  | 3.55 µM (active)
66 | Cc1nc(-c2cccc(NC(=O)c3cc4cc(Br)ccc4oc3=O)c2)cs1 | 26.4% (inactive) | 

Row | Compound | activity, negative = inhibition | AC50
67 | O=C(c1cccc(F)c1)N1CCC2(CC1)CN(c1cccc(-c3ccccc3)c1)C2 | 0.562% (inactive) | 
68 | CC1(C)CC(=O)C(C(C#Cc2ccccc2)C2=C(O)CC(C)(C)CC2=O)=C(O)C1 | -10.5% (inactive) | 
69 | COc1cc(N=C(N)N=C(N)N)c2ncccc2c1 | -2.16% [at 11.4 µM] (inactive) | 
70 | Cc1ccc(-n2c(CCC(=O)O)ccc2-c2cccs2)cc1C | 3.62% (inactive) | 
71 | O=C(Cc1ccc2c(c1)CCCC2)Nc1ccccc1Br | -15.8% (inactive) | 
72 | O=C(Oc1ccccc1)N1CCC2(CC1)CCN(c1cccc(-c3ccccc3)c1)CC2 | -1.29% (inactive) | 
73 | CC(C)C(=O)NCCc1nc2ccccc2n1CCCOc1ccc(Cl)cc1 |  | 3.16 µM (active)
74 | CCCCC1(C)OC(=O)C(=Cc2ccc(N(CC)CC)cc2)C(=O)O1 (stereo not given) | -9.12% (inactive) | 
75 | O=C1[C@H]2O[C@@H]2[C@@H](O)[C@H]2[C@H]1CCn1c(=O)n(Cc3cc4c(cc3Cl)OCO4)c(=O)n12 | -11.5% [at 11.4 µM] (inactive) | 
76 | O=C(c1ccccc1)[C@@H]1O[C@H]1c1ccc(-c2ccccc2)cc1 | 3.66% (inactive) | 
77 | CC[N+](C)(CC)CCOC(=O)C1c2ccccc2Oc2ccccc21 |  | 3.98 µM (active)
78 | COc1cc(C(=O)Nc2nc3ccc4nc(C)sc4c3s2)cc(OC)c1OC |  | inactive
79 | Cn1c(-c2ccc(F)cc2)cnc1NCc1cccc(F)c1 |  | 0.0562 µM (active)
80 | Cc1ccc(S(=O)(=O)N[C@H](CO)C(=O)O)cc1 | 1.97% [at 11.4 µM] (inactive) | 
81 | COc1ccc(-n2c(=O)c(-c3cccc(Cl)c3)nc3cncnc32)cc1 | -12.5% (inactive) | 
82 | CCOc1ccccc1Nc1ccc(N)cc1S(=O)(=O)O | 0.246% [at 11.4 µM] (inactive) | 
83 | CCOCC(=O)Nc1cc(-c2cn3cccnc3n2)ccc1C | -2.74% (inactive) | 
84 | Nc1ccc(S(=O)(=O)NCc2nccs2)cc1 | -11% [at 11.4 µM] (inactive) | 
85 | Cc1o[nH]c(=O)c1CC[C@H](N)C(=O)O | -9.63% (inactive) | 
